Screens from PubChem BioAssay.
An excerpt weighted towards active compounds, which were near 3.5% of everything screened.
BJeLR viability = kills HRASV12-expressing BJeLR cells | 300,000 compounds, 0.17% hits | AID 1554 | inhibition, % (no concentration beside the values) | BJeLR (HRASV12) viability, CellTiter-Glo ATP luminescence, 48 h; in the data active = inhibition above about 50%; inconclusive = no clear call, values can overlap the other calls
Autofluor counter = compound fluorescence in toxin protease inhibitor counterscreen; compound autofluorescence counterscreen, microsphere flow cytometry; active compounds read high; fluorescence intensity (no concentration beside the values); 360,000 compounds, 3.1% hits; AID 624483; in the data active = fluorescence intensity above about 16000; inconclusive = no clear call, values can overlap the other calls
BoNT-A LC inh2 = blocks Botulinum neurotoxin A light chain protease; multiplex microsphere protease substrate cleavage, flow cytometry; inhibition, % at 10 µM; 360,000 compounds, 0.17% hits; AID 588499; note: plate controls were buffer without enzyme for full effect and enzyme alone for no effect
BoNT-F LC inh = blocks Botulinum neurotoxin F light chain protease; Multiplex microsphere protease cleavage assay, flow cytometry; inhibition, % at 10 µM; 360,000 compounds, 0.22% hits; AID 588497; in the data active = inhibition above about 35%, passing the limit was not always enough; inconclusive = no clear call, values can overlap the other calls; note: plate controls were buffer without enzyme for full effect and enzyme alone for no effect
Anthrax LF prot = inhibitors of Bacillus anthracis lethal factor protease. multiplex microsphere protease cleavage assay, LF. P15917. inhibition, % at 10 µM. 360,000 compounds, 0.12% hits. AID 588501; note: plate controls were buffer without enzyme for full effect and enzyme alone for no effect
Target sequence (P15917 whole entry, looked up): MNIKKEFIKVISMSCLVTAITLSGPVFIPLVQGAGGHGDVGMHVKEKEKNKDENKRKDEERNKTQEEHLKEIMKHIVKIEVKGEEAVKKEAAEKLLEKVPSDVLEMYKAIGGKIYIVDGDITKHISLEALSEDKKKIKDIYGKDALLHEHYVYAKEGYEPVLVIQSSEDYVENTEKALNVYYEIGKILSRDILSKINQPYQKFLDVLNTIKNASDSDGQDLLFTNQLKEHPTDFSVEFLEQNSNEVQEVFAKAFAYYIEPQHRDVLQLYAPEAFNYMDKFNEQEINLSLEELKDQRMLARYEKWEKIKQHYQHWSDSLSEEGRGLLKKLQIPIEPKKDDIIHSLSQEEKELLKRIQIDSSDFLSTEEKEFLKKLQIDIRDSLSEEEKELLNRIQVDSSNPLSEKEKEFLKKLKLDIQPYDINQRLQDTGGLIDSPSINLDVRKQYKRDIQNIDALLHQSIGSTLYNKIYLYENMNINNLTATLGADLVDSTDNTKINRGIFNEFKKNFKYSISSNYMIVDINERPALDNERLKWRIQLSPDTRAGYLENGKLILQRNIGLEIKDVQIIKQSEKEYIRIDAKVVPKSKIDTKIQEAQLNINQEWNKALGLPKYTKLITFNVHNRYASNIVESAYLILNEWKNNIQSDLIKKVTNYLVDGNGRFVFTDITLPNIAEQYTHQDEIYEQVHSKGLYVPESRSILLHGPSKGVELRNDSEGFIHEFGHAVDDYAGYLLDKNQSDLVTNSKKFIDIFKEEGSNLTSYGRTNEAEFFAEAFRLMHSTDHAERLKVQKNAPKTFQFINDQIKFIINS
Starred values were filed as active, the others as inactive; ? = inconclusive; . = no result shown; ! = a repeat was not active. Cut-off read from the data, not from the text of the source, unless noted: active = inhibition above about 30%; inconclusive = no clear call, values can overlap the other calls; inactive = below that.

SMILES | BJeLR viability | Autofluor counter | BoNT-A LC inh2 | BoNT-F LC inh | Anthrax LF prot
C#CCN(C#N)c1nc(NCC)nc(NC(C)C)n1 | 4 | 23207* | 0 | 0 | 0
CCN(CC)c1ccc(/C=N/Nc2ccc(C)cc2)c(O)c1 | . | 2438 | 1 | -12 | -3
COc1ccc(S(=O)(=O)NCc2ccc(C(=O)NCCN(C)Cc3ccccc3)cc2)cc1 | . | 3615 | 0 | -2 | -1
CCc1ccccc1NC(=O)c1cc2ncc(Br)cn2n1 | -6 | 21333* | ? | 7 | -1
CCc1nc2ccccc2n(CCOCCn2c(=O)c(CC)nc3ccccc32)c1=O | . | 21722* | 4 | 6 | -1
Cc1sc2ncnc(SCC(=O)c3cccs3)c2c1C | -5 | 16770* | -2 | -5 | -2
CCCCNC(=O)c1ccc(CNc2c(N3CCC(C(=O)OCC)CC3)c(=O)c2=O)cc1 | 9 | 23374*! | 0 | -4 | -4
Cn1nc(C(=O)NCc2ccccc2)c2ccccc2c1=O | 3 | 3811 | 0 | -2 | 2
Nc1nc(Cn2nnc(-c3ccccc3Cl)n2)nc(N2CCOCC2)n1 | -7 | 23188* | ? | -4 | -4
O=C(O)CCCC(=O)OCCCCc1cccs1 | 1 | 19404* | ? | 2 | -1
O=C1NC[C@H](CCCCN2C[C@H](Cc3ccccc3)N(CCC3CCCCC3)C(=O)C2=O)N(Cc2ccccc2)C1=O | . | 6094 | -1 | -3 | -6
CC(=O)c1cccc(NC(=O)Nc2cnn(Cc3ccc(Cl)cc3Cl)c2)c1 | -5 | 22775* | -1 | -4 | -2
COc1cccc(CNc2nc3cc(-c4ccsc4)sc3c(=O)n2C)c1OC | . | 3056 | 0 | -2 | 0
CCOc1ccc(NC(=O)CCSc2nnc(C)s2)cc1 | 1 | 5060 | -1 | -17 | 2
Cc1ccc(NC(=O)CSCC#N)cc1 | -1 | 18468* | ? | -12 | -8
COC(=O)c1c(C)nc2ccccc2c1C(=O)O | 2 | 2245 | 0 | -1 | 0
CCCCc1cc(=O)oc2cc(C)cc(OCC(=O)NCC3CCC(C(=O)O)CC3)c12 (stereo unspecified) | -3 | 5962 | 0 | -6 | -2
COc1ccc(C(CNC(=O)c2cc3ccccc3cc2OC)N2CCCC2)cc1 (stereo unspecified) | 4 | 27989* | ? | 0 | 1
Cc1[nH]n(-c2ccc([N+](=O)[O-])cc2)c(=O)c1C=NCCN1CCN(C(=O)c2ccc(F)cc2)CC1 | 20 | 20052* | ? | -2 | 0
CCN1CCCC1CNC(=O)COc1cc(=O)n(C)c2ccccc12 (stereo unspecified) | -4 | 23013* | 1 | 0 | 0
CCCCCc1nnc(NC(=O)C2CCCO2)s1 (stereo unspecified) | -9 | 20636* | -3 | -4 | 2
CC(Sc1n[nH]c(-c2cccs2)n1)C(=O)N1CCCC1 (stereo unspecified) | . | 3425 | 0 | -2 | -1
CCN1C(=O)C(CC(=O)NC2CCCCC2)N(CC)C1=O (stereo unspecified) | 11 | 3377 | -1 | 0 | -3
CCc1ccc(OC(=O)c2cccnc2)cc1 | -11 | 3031 | -3 | -6 | 37*
COc1cccc(N=Cc2c(O)n(-c3cccc(C)n3)c(=O)c3ccccc23)c1 | -11 | 9699 | 0 | 6 | 2
SMILES | BJeLR viability | Autofluor counter | BoNT-A LC inh2 | BoNT-F LC inh | Anthrax LF prot
O=C(Nc1ccc2c(c1)OCCO2)c1cc(-c2ccccc2)nc2ccccc12 | -5 | 24974* | ? | -15 | -5
CCCc1cc(=O)oc2cc3oc(C)c(C)c3cc12 | -4 | 9739 | 0 | 5 | -17
Cc1oc(-c2cccs2)nc1CN1CCC(C(=O)N2CCCC2)CC1 | 0 | 5362 | 0 | -4 | 6
CCOC(=O)c1c(NC(=O)COC(=O)c2ccccc2NC)sc(C(=O)N(C)C)c1C | -2 | 4811 | 4 | -3 | 2
COc1cccc(-c2cc(C(=O)NCCN3CCOCC3)no2)c1 | -3 | 17375* | -3 | -5 | 0
COc1ccc(C)cc1NCc1cccc(OC)c1OC | -9 | 22091* | 1 | -2 | -3
CCN(CC)CCNC(=O)NC1CCCCC1 | -1 | 22854* | ? | -4 | 0
CCOC(=O)c1cc(-c2ccc(OC)cc2)nc2c1c(C)nn2CCC#N | -9 | 20850* | ? | -5 | -5
CCCc1cc(=O)n2[nH]c(C)nc2n1 | -9 | 24470* | -2 | -3 | -2
O=c1c2oc3ccccc3c2ncn1Cc1ccccc1Cl | -2 | 10056 | 0 | -1 | -7
Cc1cc(C(=O)N/N=C/c2ccco2)n[nH]1 | 5 | 1988 | 0 | -3 | -2
C=CCn1c(N)c(C(=O)NCCC2=CCCCC2)sc1=S | 10 | 16404* | -1 | -4 | -5
CC1CCc2[nH]nc(C(=O)O)c2C1 (stereo unspecified) | -8 | 20725* | 2 | 3 | -8
Cc1nn(-c2ccc(F)cc2F)c2c1-c1nc(N3CCCC3)ncc1CC2 | -8 | 23757* | ? | -6 | -1
CCOC(=O)N1CCN(C(=O)CCNS(=O)(=O)c2ccccc2)CC1 | -4 | 5493 | 1 | 1 | 1
O=C(CSc1ncnc2c1cnn2-c1ccccc1)NC1CCS(=O)(=O)C1 (stereo unspecified) | . | 4069 | 0 | -1 | -6
N#Cc1c(N)sc2c1CCN(CCc1ccccc1)C2 | 2 | 5685 | 65* | -141 | 1
Nc1nc(SCC(=O)N2CCCc3ccccc32)n(-c2ccccc2)n1 | 14 | 5353 | 0 | -8 | 6
COc1ccc(C(O)P(=O)(Oc2ccccc2)Oc2ccccc2)cc1 (stereo unspecified) | -9 | 3061 | 10 | 5 | 8
Cc1ccccc1Nc1nc(N)[nH]c(=O)c1N=O | . | 6534 | 0 | -9 | -7
CC(=O)NC(c1ccccc1)c1cccnc1 (stereo unspecified) | 2 | 16197* | 0 | -1 | -1
Cc1ccc(S(=O)(=O)N2CCSC2C(=O)O)cc1 (stereo unspecified) | 3 | 9796 | 1 | 8 | -4
CCOC(=O)N1CCN(C(=O)c2ccccc2NC(=O)c2ccccc2Cl)CC1 | -1 | 5318 | 0 | -3 | -2
CCOC(=O)C1=C(C)NC2=C(C(=O)CC(C)(C)C2)C1c1ccc(N(C)C)cc1 (stereo unspecified) | 1 | 24751* | -3 | -7 | -2
COc1cccc(-c2cc(C(=O)Nc3c(C)n(C)n(-c4ccccc4)c3=O)no2)c1 | -11 | 3390 | 0 | 1 | 0
Cn1c(SCc2ccc([N+](=O)[O-])cc2)nnc1-c1cccnc1 | -8 | 2586 | -1 | 1 | -2
CCOC(=O)C(C)Sc1ncc(OC)c(Sc2ccc(Cl)cc2)n1 (stereo unspecified) | -4 | 24632* | -6 | -10 | -2
COc1ccc(OCC(=O)Nc2cccc(OC)c2)cc1 | -9 | 17719* | -3 | -4 | -5
O=C(Nc1ccc(F)c(Cl)c1)[C@@H]1O[C@H](CO)[C@H](O)[C@H](O)[C@H]1O | . | 3658 | 0 | -6 | -2
CC1(C(=O)Nc2ccc(F)cc2F)CCN1C(=O)CCC1CCCC1 (stereo unspecified) | . | 3651 | 0 | -4 | -5
